KCNQ2 inh: rat KCNQ2 potassium channel inhibitors, primary screen, cell-based, CHO-K1, FluxOR thallium flux, B-score; 20 min; stronger effect = lower value; actives 1.1% (n = 310,000); B-score at 10 µM; Potassium voltage-gated channel subfamily KQT member 2 (Rattus norvegicus), O88943;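 active = fluorescence ratio B-score at most minus 3 library SDs, with starting brightness B-score within 2 library SDs, cut at about -5.5 in these data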
KCNQ2 enhance: potentiators of rat KCNQ2 potassium channel; Potassium voltage-gated channel subfamily KQT member 2 (Rattus norvegicus), O88943; CHO-K1 KCNQ2, FluxOR thallium flux fluorescence; stronger effect = higher value; B-score at 10 µM; actives 0.54% (n = 310,000); AID 2239, 2010;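 active = fluorescence ratio B-score at least 3 SD of library B-scores, with initial fluorescence B-score within 3 of them, cut at about 5.3 in these data; same plate scores as AID 2156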;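 also: B-score of peak minus minimum over baseline fluorescence ratio after K+ and Tl+ stimulus; positive B-score means potentiation of KCNQ2 with more thallium influx and brighter signal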
Kir21 conf inh: mouse Kir2.1 channel blockers, retest, confirmation, cell-based, FluxOR thallium flux, duplicate; Tl flux remaining, % of negative control (stronger effect = lower value), % at 10 µM; shares compounds with KCNQ2 enhance; Kir2.1-expressing cells, FluxOR thallium flux fluorescence; stronger effect = lower value; actives 41% (n = 2,300);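 active = Primary-screen hit whose thallium flux fell at least 3 control SD below untreated wells in both duplicates, with normal baseline fluorescence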;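 also: 0% = blank wells without stimulus and 100% = stimulated no-compound controls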
Target sequence (P35561 whole entry, looked up): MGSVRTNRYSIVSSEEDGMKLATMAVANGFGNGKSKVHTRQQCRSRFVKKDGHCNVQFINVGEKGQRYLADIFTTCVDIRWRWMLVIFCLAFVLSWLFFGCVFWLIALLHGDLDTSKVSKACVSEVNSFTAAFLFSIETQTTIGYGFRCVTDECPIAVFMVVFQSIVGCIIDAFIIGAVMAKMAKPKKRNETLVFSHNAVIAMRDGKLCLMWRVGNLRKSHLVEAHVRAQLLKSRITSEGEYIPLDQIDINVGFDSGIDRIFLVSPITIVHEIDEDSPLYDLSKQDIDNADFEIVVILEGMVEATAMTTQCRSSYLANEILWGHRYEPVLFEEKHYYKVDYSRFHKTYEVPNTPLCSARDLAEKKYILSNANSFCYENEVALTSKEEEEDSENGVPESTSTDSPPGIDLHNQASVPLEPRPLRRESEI
HEK293 ctr: counter-screen for Kir2.1 inhibitors: effect in parental HEK293 cells | AID 2105 | FluxOR thallium flux fluorescence; 0% = unstimulated blank wells | FluxOR signal as % of negative control (100 = no effect), % at 10 µM | shares compounds with KCNQ2 enhance | actives 19% (n = 2,300);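 active = dye signal at least 3 control SD above or below untreated wells in both duplicates, raw fluorescence within 3, either direction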;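 also: percent is based on the flux ratio of peak minus minimum fluorescence over baseline F0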
CHO-K1 Tl ctr: nonspecific thallium flux increase in parental CHO-K1, confirmation, counter-screen for KCNQ2 potentiator project, cell-based, FluxOR thallium flux, duplicate; shares compounds with KCNQ2 enhance; parental CHO-K1 cells, FluxOR thallium flux fluorescence; zero = vehicle mean+3SD, 100% = vehicle-minus-blank window; activity increase over 3SD of controls, % at 10 µM; actives 43% (n = 1,200); AID 2282, 2010;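 active = signal rise of at least 3 SD above the untreated control mean, in both duplicate wells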;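 also: counter screen of KCNQ2 potentiator hits so any rise reflects channel-independent effects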
KCNQ1 pot spec: human KCNQ1 channel potentiation off-target, confirmation, selectivity assay for KCNQ2 potentiator project, cell-based, CHO, FluxOR thallium flux. actives 28% (n = 1,200). activation over 3SD threshold, % at 10 µM. shares compounds with KCNQ2 enhance. CHO KCNQ1 stable, FluxOR thallium flux fluorescence; beyond 3SD, as % of vehicle-control signal. AID 2283, 2010;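 active = fluorescence ratio rise of at least 3 SD of vehicle wells above their mean, in both replicate wells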;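 also: 0% = vehicle mean plus 3 SD and 100% = vehicle minus unstimulated blank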
KCNQ2 pot confirm: rat KCNQ2 channel potentiators, confirmation, cell-based, CHO, FluxOR thallium flux, duplicate | shares compounds with KCNQ2 enhance | CHO-KCNQ2 cells, FluxOR thallium flux fluorescence | potentiation, less the hit threshold, % at 10 µM | actives 68% (n = 1,200) | AID 2287, 2010;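 active = fluorescence ratio rising 3 SD or more over the vehicle control mean in both replicates, plus primary screen hit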;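 also: peak minus minimum thallium fluorescence divided by baseline after K/Tl stimulus; 0% = vehicle mean plus 3 SD and 100% = vehicle minus unstimulated blank difference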
Kir2-1 sel: mouse Kir2.1 channel activation off-target, confirmation, selectivity assay for KCNQ2 potentiator project, cell-based, HEK293, FluxOR thallium flux; AID 2345, 2010; activity over 3SD threshold, % at 10 µM; actives 2% (n = 1,200); HEK293 Kir2.1, FluxOR thallium flux fluorescence; shares compounds with KCNQ2 enhance;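 active = fluorescence ratio rise of at least 3 SD above the vehicle-control mean, seen in both replicates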;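 also: 0% = vehicle mean plus 3 SD and 100% = vehicle minus no-stimulus blank window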
KCNQ2 W236L pot: potentiators of retigabine-insensitive KCNQ2 W236L, mechanism study for KCNQ2 potentiator project, cell-based, rat KCNQ2 W236L, CHO, automated patch clamp; shares compounds with KCNQ2 enhance; automated patch clamp current; current increase over 3SD of negative controls (%), stronger effect = higher value, % at 25 µM; actives 10% (n = 940); AID 2558, 2010;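 active = current increase at least 3 SD of the untreated controls above them in both duplicate recordings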
* = called active by the depositor. A selection: hits, their analogues and other compounds. The true share with any hit is near 1.6%.

`CCOc1cc(N2CCOCC2)c(OCC)cc1NC(=O)CCC1CCCC1` gave KCNQ2 inh inactive, KCNQ2 enhance 25.4*, Kir21 conf inh inactive, HEK293 ctr inactive, CHO-K1 Tl ctr 0.0*, KCNQ1 pot spec 219.9*, KCNQ2 pot confirm 112.1*, Kir2-1 sel -37.3 and KCNQ2 W236L pot inactive.
For Cc1ccccc1NC(=O)CC1SC(=Nc2ccc(O)cc2)NC1=O (configuration not stated) the results were KCNQ2 inh inactive and KCNQ2 enhance 0.93.
For Cc1ccc(-c2nc(CS(=O)(=O)CC(=O)NCCN3CCCC3)c(C)o2)cc1 the results were KCNQ2 inh inactive.
CCCCNCc1cc(Br)c(OCc2cccs2)c(OC)c1 was read as KCNQ2 inh inactive, Kir21 conf inh 19.5%* and HEK293 ctr inactive.
Screening Cc1ccc(S(=O)(=O)NC(C)c2ccccc2)cc1[N+](=O)[O-] (configuration not stated) returned KCNQ2 inh inactive, KCNQ2 enhance 0.61, Kir21 conf inh 46.0%* and HEK293 ctr inactive.
COc1ccc(S(=O)(=O)N2CCC(NC(=O)c3cccnc3)CC2)cc1 was read as KCNQ2 inh inactive.
Screening O=C(Nc1ccccc1N1CCN(C(=O)c2ccccc2)CC1)c1ccc(Cl)cc1 returned KCNQ2 inh inactive.
`N#CC(C#N)=C1NC2(CCCC2)Cc2ccccc21` gave KCNQ2 inh inactive.
For O=C(N/N=C/c1ccccn1)c1cc(-c2ccccc2)nc2ccccc12 the results were KCNQ2 inh inactive, KCNQ2 enhance 10.8*, Kir21 conf inh inactive, HEK293 ctr inactive, CHO-K1 Tl ctr 221.8*, KCNQ1 pot spec 81.3*, KCNQ2 pot confirm 12.7*, Kir2-1 sel -27.0 and KCNQ2 W236L pot inactive.
`O=C(COC(=O)C1(c2ccc(F)cc2)CCCC1)NCc1ccc2c(c1)OCO2` gave KCNQ2 inh inactive.
`CCCCNc1c(-c2cccc(-c3cc(C(C)=O)cs3)c2)nc2ccc(C)cn12` gave KCNQ2 inh inactive.
For Cc1ccc(C(OCC(O)CNCc2ccc(F)cc2)c2ccccc2)cc1 (configuration not stated) the results were KCNQ2 inh inactive, Kir21 conf inh 33.5%* and HEK293 ctr inactive.
Screening COc1ccccc1OCC(=O)Nc1ccccc1C(=O)N1CCCCC1 returned KCNQ2 inh inactive.
For OC1CN=C2CCCc3c2n(c2ccc(Cl)cc32)C1 (configuration not stated) the results were KCNQ2 inh inactive.
`COc1cc(OC)c2c(=O)cc(-c3ccccc3)oc2c1` gave KCNQ2 inh inactive.
For Oc1c(Br)cc(Br)cc1CNc1cccc2cccnc12 the results were KCNQ2 inh inactive, KCNQ2 enhance 8.76*, Kir21 conf inh inactive, HEK293 ctr inactive, CHO-K1 Tl ctr 2.2*, KCNQ1 pot spec -25.9, KCNQ2 pot confirm -20.3 and Kir2-1 sel -25.9.
Cc1ccc(S(=O)(=O)/C=C/c2ccccc2)cc1 was read as KCNQ2 inh inactive.
Cn1c(Cc2cccs2)nnc1SCC(=O)N1CCCc2ccccc21 was read as KCNQ2 inh inactive.
For CSc1scc2c1-c1nc(SCC(=O)C(C)(C)C)ncc1CC2 the results were KCNQ2 inh inactive, KCNQ2 enhance 6.68*, Kir21 conf inh inactive, HEK293 ctr inactive, CHO-K1 Tl ctr -10.9, KCNQ1 pot spec 61.0*, KCNQ2 pot confirm 2.8*, Kir2-1 sel -37.2 and KCNQ2 W236L pot inactive.
Screening Nc1nc[nH]c(=O)c1N=Cc1ccccc1 returned KCNQ2 inh inactive.
For CC(C)c1nnc(NC(=O)CCC2CCCCC2)s1 the results were KCNQ2 inh inactive and KCNQ2 enhance 2.11.
Screening Cc1ccc(NC(=O)C2CC2c2ccccc2)c([N+](=O)[O-])c1 (configuration not stated) returned KCNQ2 inh inactive, KCNQ2 enhance 10.9*, Kir21 conf inh inactive, HEK293 ctr inactive, CHO-K1 Tl ctr -15.0, KCNQ1 pot spec -9.5, KCNQ2 pot confirm 7.1*, Kir2-1 sel -37.6 and KCNQ2 W236L pot 40.5%*.
`CCn1c(=O)c(C(=O)NCc2ccccn2)c(O)c2ccccc21` gave KCNQ2 inh inactive, KCNQ2 enhance 18.1*, Kir21 conf inh inactive, HEK293 ctr inactive, CHO-K1 Tl ctr -19.5, KCNQ1 pot spec -23.5, KCNQ2 pot confirm 35.4*, Kir2-1 sel -52.9 and KCNQ2 W236L pot inactive.
COc1cccc(C(=O)NCC(=O)N2CCC3(CC2)NCCc2[nH]cnc23)c1 was read as KCNQ2 inh inactive and KCNQ2 enhance 0.02.
COc1ccc(NC(=O)CN(C)C(=O)c2cc(CN3C(=O)c4ccccc4C3=O)ccc2OC)cc1 was read as KCNQ2 inh inactive.
O=C(NC1=C(Nc2ccc(Cl)cc2)C(=O)c2ccccc2C1=O)c1ccccc1 was read as KCNQ2 inh inactive.
Screening Cc1ccc(SCc2c(C#N)c3ccccc3n2C)cc1 returned KCNQ2 inh inactive, Kir21 conf inh inactive and HEK293 ctr inactive.

High-throughput results as filed in PubChem BioAssay.
